Data taken from the supplement of paper PMC4206461.

Tested on: Pseudomonas aeruginosa PA14 dppA1-A5 penta mutant + pBBR5.DppA1 (PA14_58350)
Assay: respiration area under curve with compound as sole nitrogen source, 24 h (OmniLog AUC (arbitrary units)); higher = more respiration / better utilisation as nitrogen source, active = 2000 or more
Method: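 Biolog Phenotype MicroArray plates PM6-PM8: each di/tripeptide is the sole nitrogen source. Tetrazolium reduction was read in the OmniLog for 24 h at 37°C and summarised as area under the respiration curve (arbitrary units). Values below 2000 count as no respiration. Strain is the SBP penta mutant complemented with DppA1 on a plasmid under its native promoter. Lys/His/Cys peptides are excluded.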

Compound | respiration area under curve
CSCC[C@H](N)C(=O)N[C@H](C(=O)O)[C@@H](C)O (plate: PM8) | 1950 (inactive)
CC(NC(=O)C(N)CC(=O)O)C(=O)O (stereo not given) (plate: PM8) | 6890 (active)
CSCCC(NC(=O)C(N)CC(C)C)C(=O)O (stereo not given) (plate: PM6) | 1220 (inactive)
C[C@H](NC(=O)[C@@H](N)Cc1c[nH]c2ccccc12)C(=O)O (plate: PM7) | 2360 (active)
N[C@@H](Cc1ccccc1)C(=O)N[C@@H](Cc1ccc(O)cc1)C(=O)O (plate: PM8) | 2050 (active)
O=C(O)[C@H](Cc1ccc(O)cc1)NC(=O)[C@@H]1CCCN1 (plate: PM7) | 11800 (active)
NC(=O)CC[C@H](N)C(=O)NCC(=O)O (plate: PM6) | 5240 (active)
NC(=O)C[C@H](NC(=O)[C@@H]1CCCN1)C(=O)O (plate: PM8) | 11600 (active)
CC(C)C[C@H](N)C(=O)N[C@@H](Cc1ccccc1)C(=O)O (plate: PM6) | 4550 (active)
NCC(=O)N[C@@H](CO)C(=O)O (plate: PM6) | 6080 (active)
C[C@@H](O)[C@H](N)C(=O)N[C@@H](Cc1ccccc1)C(=O)O (plate: PM8) | 6440 (active)
C[C@H](N)C(=O)N[C@H](C(=O)O)[C@@H](C)O (plate: PM6) | 4830 (active)
CC(C)C[C@H](N)C(=O)N1CCC[C@H]1C(=O)O (plate: PM8) | 5120 (active)
N[C@@H](Cc1ccccc1)C(=O)NCC(=O)O (plate: PM7) | 6420 (active)
CSCC[C@H](N)C(=O)N[C@@H](CCC(=O)O)C(=O)O (plate: PM7) | 1490 (inactive)
CC(C)C[C@H](N)C(=O)N[C@@H](CCCN=C(N)N)C(=O)O (plate: PM6) | 8260 (active)
C[C@H](N)C(=O)N[C@@H](CC(N)=O)C(=O)O (plate: PM6) | 7840 (active)
N[C@@H](Cc1c[nH]c2ccccc12)C(=O)N[C@@H](Cc1ccc(O)cc1)C(=O)O (plate: PM7) | 292 (inactive)
CC(C)[C@H](NC(=O)[C@@H](N)CCC(=O)O)C(=O)O (plate: PM6) | 2600 (active)
CSCC[C@H](NC(=O)CN)C(=O)O (plate: PM6) | 50.7 (inactive)

Compound | respiration area under curve
C[C@H](NC(=O)[C@@H](N)CCC(=O)O)C(=O)O (plate: PM8) | 7690 (active)
C[C@H](N)C(=O)N[C@@H](CCCN=C(N)N)C(=O)O (plate: PM6) | 9300 (active)
C[C@H](N)C(=O)N[C@@H](C)C(=O)O (plate: PM6) | 7210 (active)
N[C@@H](Cc1ccccc1)C(=O)N[C@@H](CC(=O)O)C(=O)O (plate: PM8) | 2600 (active)
CC(C)C[C@H](N)C(=O)N[C@H](C(=O)O)C(C)C (plate: PM7) | 10300 (active)
CSCC[C@H](N)C(=O)N[C@@H](CC(=O)O)C(=O)O (plate: PM7) | 4440 (active)
NC(N)=NCCC[C@H](N)C(=O)N[C@@H](Cc1ccc(O)cc1)C(=O)O (plate: PM6) | 8490 (active)
NC(N)=NCCC[C@H](NC(=O)[C@@H]1CCCN1)C(=O)O (plate: PM8) | 10300 (active)
NCC(=O)N[C@@H](Cc1ccccc1)C(=O)N[C@@H](Cc1ccccc1)C(=O)O (plate: PM8) | 5190 (active)
CSCC[C@H](N)C(=O)NCC(=O)O (plate: PM7) | 3910 (active)
CC(C)C[C@H](NC(=O)[C@H](CC(C)C)NC(=O)[C@@H](N)CC(C)C)C(=O)O (plate: PM8) | 3090 (active)
C[C@H](N)C(=O)N[C@@H](C)C(=O)N[C@@H](C)C(=O)O (plate: PM8) | 8340 (active)
CC(C)[C@H](N)C(=O)N[C@@H](CCC(=O)O)C(=O)O (plate: PM8) | 2880 (active)
C[C@@H](O)[C@H](N)C(=O)N[C@@H](CCC(N)=O)C(=O)O (plate: PM8) | 10400 (active)
CC(C)C[C@H](NC(=O)[C@@H](N)CC(=O)O)C(=O)O (plate: PM6) | 984 (inactive)
C[C@H](N)C(=O)N[C@@H](CCC(=O)O)C(=O)O (plate: PM6) | 6760 (active)
NC(=O)C[C@H](NC(=O)[C@@H](N)CO)C(=O)O (plate: PM8) | 10900 (active)
CC(C)C[C@H](NC(=O)[C@@H](N)C(C)C)C(=O)O (plate: PM7) | 7530 (active)
C[C@H](NC(=O)[C@@H](N)CCCN=C(N)N)C(=O)O (plate: PM6) | 8610 (active)
NCC(=O)N[C@@H](CC(=O)O)C(=O)O (plate: PM8) | 4090 (active)
